Assay results as given in PubChem BioAssay AID1159580 (chemical genetic matrix, 2015).
Several values for one entry are separate records, joined by “and”; a condition that tells them apart may be missing. Identical values can stand only once. Among all 5,500 compounds or so, about 2,000 (36%) were called active. About 18% were inconclusive and are not listed. Rule as the data show it: active = normalized growth mostly below about 0.91 (no sharp cut-off); inconclusive = no clear call, values can overlap the other calls; inactive = mostly above about 0.92. The list shows a part of the results.

Assay: chemical genetic growth profiling, strain panel (AID 1159580);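 also: tested at 20 µM; growth read once vehicle control cultures reached saturation at 30 °C; 1 = growth at the plate median or of vehicle wells; lower values mean less growth of the strain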
Conditions: growth OD

Measured: normalized growth

NC(Cc1ccc(Cl)cc1)C(=O)O (centres undefined)
inactive: S. cerevisiae deletion strains, locus YJR075W, strain HOC1, active compounds read low 0.999 and 1.06 | S. cerevisiae deletion strains, locus YKL009W, strain mrt4, active compounds read low 1.03 | S. cerevisiae deletion strains, locus YKL068W, active compounds read low 0.994 | S. cerevisiae deletion strains, locus YKL085W, strain MDH1 (second series), active compounds read low 0.994 | S. cerevisiae deletion strains, locus YKL085W, strain MDH1, active compounds read low 0.994 | S. cerevisiae deletion strains, locus YKL160W, strain elf1, active compounds read low 0.996 | S. cerevisiae deletion strains, locus YKL190W, strain CNB1, active compounds read low 0.991 | S. cerevisiae deletion strains, locus YKR001C, strain vps1, active compounds read low 1.02 | S. cerevisiae deletion strains, locus YKR026C, strain gcn3, active compounds read low 1 | S. cerevisiae deletion strains, locus YKR091W, strain srl3, active compounds read low 0.993 | S. cerevisiae deletion strains, locus YLL001W, strain dnm1, active compounds read low 0.984 | S. cerevisiae deletion strains, locus YLL026W, active compounds read low 0.999 | S. cerevisiae deletion strains, locus YLL041C, strain sdh2, active compounds read low 1 | S. cerevisiae deletion strains, locus YLR027C, strain aat2, active compounds read low 0.999 | S. cerevisiae deletion strains, locus YLR039C, strain RIC1, active compounds read low 0.994 | S. cerevisiae deletion strains, locus YLR058C, strain SHM2, active compounds read low 0.981 | S. cerevisiae deletion strains, locus YLR102C, strain apc9, active compounds read low 0.998 | S. cerevisiae deletion strains, locus YLR113W, strain HOG1, active compounds read low 0.971 | S. cerevisiae deletion strains, locus YLR221C, strain rsa3, active compounds read low 0.996 | S. cerevisiae deletion strains, locus YLR258W, strain gsy2, active compounds read low 0.988 | S. cerevisiae deletion strains, locus YLR262C, strain YPT6 (second series), active compounds read low 1.02 | S. cerevisiae deletion strains, locus YLR262C, strain YPT6, active compounds read low 0.955 | S. cerevisiae deletion strains, locus YLR268W, strain sec22, active compounds read low 1 | S. cerevisiae deletion strains, locus YLR320W, strain mms22, active compounds read low 0.996 | S. cerevisiae deletion strains, locus YLR330W, strain CHS5, active compounds read low 0.992 | S. cerevisiae deletion strains, locus YLR342W, strain FKS1 (second series), active compounds read low 1.02 | S. cerevisiae deletion strains, locus YLR342W, strain FKS1, active compounds read low 0.999 | S. cerevisiae deletion strains, locus YLR357W, strain rsc2, active compounds read low 0.977 | S. cerevisiae deletion strains, locus YLR370C, strain arc18, active compounds read low 1 | S. cerevisiae deletion strains, locus YLR371W, strain rom2, active compounds read low 0.993 | S. cerevisiae deletion strains, locus YLR384C, strain iki3, active compounds read low 0.986 | S. cerevisiae deletion strains, locus YLR418C, strain cdc73, active compounds read low 1.04 | S. cerevisiae deletion strains, locus YML016C, strain PPZ1, active compounds read low 0.986 | S. cerevisiae deletion strains, locus YML032C, strain rad52, active compounds read low 0.983 | S. cerevisiae deletion strains, locus YML120C, strain ndi1, active compounds read low 0.993 | S. cerevisiae deletion strains, locus YML124C, strain tub3, active compounds read low 0.998 | S. cerevisiae deletion strains, locus YMR058W, strain fet3, active compounds read low 1.02 | S. cerevisiae deletion strains, locus YMR078C, strain ctf18, active compounds read low 0.992 | S. cerevisiae deletion strains, locus YMR125W, strain sto1, active compounds read low 0.993 | S. cerevisiae deletion strains, locus YMR129W, active compounds read low 0.995 | S. cerevisiae deletion strains, locus YMR205C, strain PFK2, active compounds read low 0.991 | S. cerevisiae deletion strains, locus YMR223W, strain ubp8, active compounds read low 1.01 | S. cerevisiae deletion strains, locus YMR231W, strain pep5, active compounds read low 0.993 | S. cerevisiae deletion strains, locus YMR263W, strain SAP30, active compounds read low 0.991 and 0.983 | S. cerevisiae deletion strains, locus YMR307W, strain GAS1, active compounds read low 1.06 | S. cerevisiae deletion strains, locus YNL067W, strain RPL9B, active compounds read low 0.986 | S. cerevisiae deletion strains, locus YNL071W, strain lat1, active compounds read low 1 | S. cerevisiae deletion strains, locus YNL128W, strain TEP1, active compounds read low 0.976 | S. cerevisiae deletion strains, locus YNL153C, strain GIM3, active compounds read low 0.983 and 1.07 | S. cerevisiae deletion strains, locus YNL175C, strain NOP13, active compounds read low 0.986 | S. cerevisiae deletion strains, locus YNL183C, strain NPR1, active compounds read low 0.891 | S. cerevisiae deletion strains, locus YNL209W, strain ssb2, active compounds read low 1 | S. cerevisiae deletion strains, locus YNL224C, strain SQS1, active compounds read low 1.01 | S. cerevisiae deletion strains, locus YNL233W, strain BNI4, active compounds read low 0.991 | S. cerevisiae deletion strains, locus YNL248C, strain rpa49, active compounds read low 1.01 | S. cerevisiae deletion strains, locus YNL250W, strain rad50, active compounds read low 0.988 | S. cerevisiae deletion strains, locus YNL271C, strain bni1, active compounds read low 1 | S. cerevisiae deletion strains, locus YNL298W, strain CLA4, active compounds read low 0.985 | S. cerevisiae deletion strains, locus YNL307C, strain MCK1, active compounds read low 1.01 | S. cerevisiae deletion strains, locus YNL322C, strain KRE1 (second series), active compounds read low 0.983 | S. cerevisiae deletion strains, locus YNL322C, strain KRE1, active compounds read low 0.989 | S. cerevisiae deletion strains, locus YNR049C, strain mso1, active compounds read low 1 | S. cerevisiae deletion strains, locus YNR052C, strain pop2, active compounds read low 0.986 | S. cerevisiae deletion strains, locus YOL006C, strain TOP1, active compounds read low 0.991 | S. cerevisiae deletion strains, locus YOL012C, strain htz1 1.95 | S. cerevisiae deletion strains, locus YOL147C, strain pex11, active compounds read low 1.01 | S. cerevisiae deletion strains, locus YOR001W, strain rrp6, active compounds read low 1 | S. cerevisiae deletion strains, locus YOR061W, strain CKA2, active compounds read low 0.97 | S. cerevisiae deletion strains, locus YOR069W, strain VPS5, active compounds read low 0.997 | S. cerevisiae deletion strains, locus YOR070C, strain gyp1, active compounds read low 0.988 | S. cerevisiae deletion strains, locus YOR080W, strain dia2, active compounds read low 0.992 | S. cerevisiae deletion strains, locus YOR083W, strain WHI5, active compounds read low 1.02 | S. cerevisiae deletion strains, locus YOR106W, strain vam3, active compounds read low 0.987 | S. cerevisiae deletion strains, locus YOR136W, strain idh2, active compounds read low 0.995 | S. cerevisiae deletion strains, locus YOR144C, strain elg1, active compounds read low 1 | S. cerevisiae deletion strains, locus YOR184W, strain ser1, active compounds read low 1 | S. cerevisiae deletion strains, locus YOR231W, strain MKK1, active compounds read low 0.991 | S. cerevisiae deletion strains, locus YOR265W, strain rbl2, active compounds read low 0.986 | S. cerevisiae deletion strains, locus YOR270C, strain vph1, active compounds read low 1.02 | S. cerevisiae deletion strains, locus YOR290C, strain snf2, active compounds read low 0.965 | S. cerevisiae deletion strains, locus YOR316C, strain cot1, active compounds read low 0.993 | S. cerevisiae deletion strains, locus YPL051W, strain arl3, active compounds read low 0.992 | S. cerevisiae deletion strains, locus YPL055C, strain LGE1, active compounds read low 0.976 | S. cerevisiae deletion strains, locus YPL078C, strain atp4, active compounds read low 1 | S. cerevisiae deletion strains, locus YPL106C, strain sse1, active compounds read low 0.97 | S. cerevisiae deletion strains, locus YPL240C, strain hsp82, active compounds read low 1 | S. cerevisiae deletion strains, locus YPL241C, strain CIN2, active compounds read low 0.995 and 1.01 | S. cerevisiae deletion strains, locus YPL256C, strain CLN2, active compounds read low 0.969 | S. cerevisiae deletion strains, locus YPR119W, strain clb2, active compounds read low 0.993 | S. cerevisiae deletion strains, locus YPR141C, strain kar3, active compounds read low 0.992 | S. cerevisiae deletion strains, locus YPR163C, strain tif3, active compounds read low 1 | S. cerevisiae deletion strains, locus YPR167C, strain met16, active compounds read low 0.996 | S. cerevisiae deletion strains, strain wtn01, active compounds read low 0.99 | S. cerevisiae strains, strain wild type, active compounds read low 0.998
